Data: the supplement of paper PMC11732987, “Enantioselective OTUD7B fragment discovery through chemoproteomics screening and high-throughput optimisation” (Communications Chemistry, 2025)

Legend:
Test in all cases: log2 ratio of Biotin-Ahx-Ub-VS probe labelling (fragment/DMSO); higher = less target engagement (more negative = stronger competition), active = hit call of the paper (q ≤ 0.05, log2 ratio ≤ -1)
Conditions in all cases: compound concentration: 200 uM; treatment time: 3 h
OTUD6B = target: T1, OTUD6B (UniProt Q8N6M0)
T1 sequence (whole entry): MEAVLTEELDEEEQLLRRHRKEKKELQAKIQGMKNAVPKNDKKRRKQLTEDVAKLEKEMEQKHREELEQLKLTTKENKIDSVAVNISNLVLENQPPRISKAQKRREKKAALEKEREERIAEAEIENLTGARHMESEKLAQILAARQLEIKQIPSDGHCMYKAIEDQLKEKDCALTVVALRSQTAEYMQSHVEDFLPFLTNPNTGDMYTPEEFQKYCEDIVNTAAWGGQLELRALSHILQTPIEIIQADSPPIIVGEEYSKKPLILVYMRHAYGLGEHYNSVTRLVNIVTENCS
Outline: (§1)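 HEK293T lysate (495 µg per sample, in Tris/CHAPS/IGEPAL buffer with protease inhibitors) was treated in triplicate with fragment at 200 µM or with DMSO for 3 h. It was then treated with Biotin-Ahx-Ub-VS (0.5 µM final) for 1 h. Labelled DUBs were NeutrAvidin-enriched, digested with LysC and trypsin, and run by diaPASEF LC-MS/MS. Spectronaut label-free quantities were global-median-normalised. Values are average log2 ratios fragment/DMSO by unpaired t-test, using proteins with ≥2 unique peptides.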

OTUD7B = target: T2, OTUD7B (UniProt Q6GQQ9)
T2 sequence (whole entry): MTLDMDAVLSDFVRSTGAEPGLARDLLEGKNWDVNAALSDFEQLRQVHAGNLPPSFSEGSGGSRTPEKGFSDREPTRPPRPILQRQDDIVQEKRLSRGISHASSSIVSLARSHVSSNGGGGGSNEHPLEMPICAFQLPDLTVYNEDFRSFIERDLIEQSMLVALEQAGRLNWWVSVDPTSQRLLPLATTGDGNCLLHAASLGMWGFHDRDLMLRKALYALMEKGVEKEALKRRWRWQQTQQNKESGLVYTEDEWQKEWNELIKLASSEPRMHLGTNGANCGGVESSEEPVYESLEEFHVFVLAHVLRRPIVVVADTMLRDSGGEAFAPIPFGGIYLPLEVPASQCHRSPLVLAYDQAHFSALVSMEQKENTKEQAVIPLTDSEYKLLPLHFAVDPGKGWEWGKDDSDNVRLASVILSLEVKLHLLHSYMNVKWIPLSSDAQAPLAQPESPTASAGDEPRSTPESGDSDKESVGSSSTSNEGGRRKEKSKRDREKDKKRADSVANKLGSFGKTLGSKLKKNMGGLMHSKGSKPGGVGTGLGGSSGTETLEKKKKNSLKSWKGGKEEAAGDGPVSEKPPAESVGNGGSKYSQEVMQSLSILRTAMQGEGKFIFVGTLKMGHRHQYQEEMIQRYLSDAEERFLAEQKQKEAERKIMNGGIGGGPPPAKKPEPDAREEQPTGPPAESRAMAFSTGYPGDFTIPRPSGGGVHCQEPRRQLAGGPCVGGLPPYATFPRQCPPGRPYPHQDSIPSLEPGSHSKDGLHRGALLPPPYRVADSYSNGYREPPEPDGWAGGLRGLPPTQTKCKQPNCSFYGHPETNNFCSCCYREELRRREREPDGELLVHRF
Outline: as §1

PRPF8 = PRPF8 (UniProt Q6P2Q9)
Outline: as §1

PSMD7 = target: T3, PSMD7 (UniProt P51665)
T3 sequence (whole entry): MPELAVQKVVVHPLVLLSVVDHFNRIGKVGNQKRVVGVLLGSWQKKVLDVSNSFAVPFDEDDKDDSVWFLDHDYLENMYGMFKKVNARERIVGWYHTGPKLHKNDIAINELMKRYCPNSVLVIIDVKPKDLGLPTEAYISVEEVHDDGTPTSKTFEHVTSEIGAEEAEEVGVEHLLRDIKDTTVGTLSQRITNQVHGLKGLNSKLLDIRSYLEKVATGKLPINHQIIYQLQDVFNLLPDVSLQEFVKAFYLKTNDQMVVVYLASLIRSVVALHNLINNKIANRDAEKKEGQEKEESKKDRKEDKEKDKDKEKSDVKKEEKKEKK
Outline: as §1

UCHL1 = UCHL1 (UniProt P09936)
Outline: as §1

UCHL3 = target: T4, UCHL3 (UniProt P15374)
T4 sequence (whole entry): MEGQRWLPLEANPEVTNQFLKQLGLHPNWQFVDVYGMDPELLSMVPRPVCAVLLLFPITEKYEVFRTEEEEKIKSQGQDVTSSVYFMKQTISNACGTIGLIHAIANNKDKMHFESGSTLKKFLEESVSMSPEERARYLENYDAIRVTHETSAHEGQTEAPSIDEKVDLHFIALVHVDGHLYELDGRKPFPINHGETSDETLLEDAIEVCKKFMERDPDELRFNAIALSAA
Outline: as §1

UCHL5 = target: T5, UCHL5 (UniProt Q9Y5K5)
T5 sequence (whole entry): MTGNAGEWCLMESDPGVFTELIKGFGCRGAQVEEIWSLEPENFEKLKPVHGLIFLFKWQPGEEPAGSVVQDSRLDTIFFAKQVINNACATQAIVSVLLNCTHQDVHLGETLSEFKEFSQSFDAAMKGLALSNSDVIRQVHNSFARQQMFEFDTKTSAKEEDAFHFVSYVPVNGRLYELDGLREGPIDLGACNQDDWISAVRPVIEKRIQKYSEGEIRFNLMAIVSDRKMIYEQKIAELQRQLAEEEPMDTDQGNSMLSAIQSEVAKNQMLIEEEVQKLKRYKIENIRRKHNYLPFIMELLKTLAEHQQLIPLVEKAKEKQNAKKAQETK
Outline: as §1

USP10 = USP10 (UniProt Q14694)
Outline: as §1

USP15 = target: T6, USP15 (UniProt Q9Y4E8)
T6 sequence (whole entry): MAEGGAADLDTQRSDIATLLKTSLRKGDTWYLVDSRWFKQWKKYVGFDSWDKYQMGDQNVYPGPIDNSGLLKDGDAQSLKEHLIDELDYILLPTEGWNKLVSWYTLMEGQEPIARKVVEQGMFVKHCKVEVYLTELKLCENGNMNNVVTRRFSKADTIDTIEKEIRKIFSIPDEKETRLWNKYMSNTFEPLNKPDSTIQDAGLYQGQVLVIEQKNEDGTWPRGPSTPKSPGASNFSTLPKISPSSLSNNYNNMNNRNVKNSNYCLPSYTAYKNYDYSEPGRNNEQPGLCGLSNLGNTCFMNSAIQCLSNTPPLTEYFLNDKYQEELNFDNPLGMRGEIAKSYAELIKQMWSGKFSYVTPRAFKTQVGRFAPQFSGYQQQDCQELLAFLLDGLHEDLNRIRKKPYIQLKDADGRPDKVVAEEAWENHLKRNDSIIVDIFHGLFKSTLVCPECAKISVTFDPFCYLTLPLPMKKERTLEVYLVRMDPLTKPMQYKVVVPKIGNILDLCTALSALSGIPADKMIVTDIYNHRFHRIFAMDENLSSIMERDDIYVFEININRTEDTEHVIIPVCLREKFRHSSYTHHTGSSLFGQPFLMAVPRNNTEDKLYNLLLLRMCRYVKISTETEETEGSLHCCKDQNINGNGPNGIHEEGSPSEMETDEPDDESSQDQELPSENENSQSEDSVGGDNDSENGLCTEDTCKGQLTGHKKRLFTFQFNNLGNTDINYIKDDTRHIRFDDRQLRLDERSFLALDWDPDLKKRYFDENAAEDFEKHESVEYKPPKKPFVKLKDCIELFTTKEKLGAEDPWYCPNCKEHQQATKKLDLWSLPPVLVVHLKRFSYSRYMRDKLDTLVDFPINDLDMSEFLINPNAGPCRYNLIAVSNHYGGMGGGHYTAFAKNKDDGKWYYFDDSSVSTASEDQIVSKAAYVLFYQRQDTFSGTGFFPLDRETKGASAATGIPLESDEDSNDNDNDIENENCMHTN
Outline: as §1

USP16 = USP16 (UniProt Q9Y5T5)
Outline: as §1

Measured: log2 ratio of Biotin-Ahx-Ub-VS probe labelling

Sequence of USP16 (Q9Y5T5 whole entry, looked up): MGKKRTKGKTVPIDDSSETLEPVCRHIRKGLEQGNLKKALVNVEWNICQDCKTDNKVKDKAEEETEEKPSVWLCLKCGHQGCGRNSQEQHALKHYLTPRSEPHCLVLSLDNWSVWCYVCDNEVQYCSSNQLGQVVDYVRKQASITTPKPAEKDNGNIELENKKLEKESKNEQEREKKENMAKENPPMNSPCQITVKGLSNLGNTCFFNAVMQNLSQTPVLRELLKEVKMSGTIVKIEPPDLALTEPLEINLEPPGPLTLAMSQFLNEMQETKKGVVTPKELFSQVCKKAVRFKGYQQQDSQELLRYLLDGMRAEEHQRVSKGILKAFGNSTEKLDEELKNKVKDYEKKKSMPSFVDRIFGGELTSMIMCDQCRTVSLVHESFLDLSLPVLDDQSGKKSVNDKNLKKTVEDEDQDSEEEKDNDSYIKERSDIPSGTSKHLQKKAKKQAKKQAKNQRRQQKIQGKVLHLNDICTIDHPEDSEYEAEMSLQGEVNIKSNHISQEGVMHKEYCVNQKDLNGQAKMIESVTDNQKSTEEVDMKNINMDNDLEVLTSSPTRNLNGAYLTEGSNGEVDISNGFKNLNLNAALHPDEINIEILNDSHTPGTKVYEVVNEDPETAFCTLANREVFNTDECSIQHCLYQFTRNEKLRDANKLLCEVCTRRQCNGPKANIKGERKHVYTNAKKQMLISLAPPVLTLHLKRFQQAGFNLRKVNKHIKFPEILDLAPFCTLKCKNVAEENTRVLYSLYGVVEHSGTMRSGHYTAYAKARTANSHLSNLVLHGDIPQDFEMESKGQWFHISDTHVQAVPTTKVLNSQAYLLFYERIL
Sequence of USP10 (Q14694 whole entry): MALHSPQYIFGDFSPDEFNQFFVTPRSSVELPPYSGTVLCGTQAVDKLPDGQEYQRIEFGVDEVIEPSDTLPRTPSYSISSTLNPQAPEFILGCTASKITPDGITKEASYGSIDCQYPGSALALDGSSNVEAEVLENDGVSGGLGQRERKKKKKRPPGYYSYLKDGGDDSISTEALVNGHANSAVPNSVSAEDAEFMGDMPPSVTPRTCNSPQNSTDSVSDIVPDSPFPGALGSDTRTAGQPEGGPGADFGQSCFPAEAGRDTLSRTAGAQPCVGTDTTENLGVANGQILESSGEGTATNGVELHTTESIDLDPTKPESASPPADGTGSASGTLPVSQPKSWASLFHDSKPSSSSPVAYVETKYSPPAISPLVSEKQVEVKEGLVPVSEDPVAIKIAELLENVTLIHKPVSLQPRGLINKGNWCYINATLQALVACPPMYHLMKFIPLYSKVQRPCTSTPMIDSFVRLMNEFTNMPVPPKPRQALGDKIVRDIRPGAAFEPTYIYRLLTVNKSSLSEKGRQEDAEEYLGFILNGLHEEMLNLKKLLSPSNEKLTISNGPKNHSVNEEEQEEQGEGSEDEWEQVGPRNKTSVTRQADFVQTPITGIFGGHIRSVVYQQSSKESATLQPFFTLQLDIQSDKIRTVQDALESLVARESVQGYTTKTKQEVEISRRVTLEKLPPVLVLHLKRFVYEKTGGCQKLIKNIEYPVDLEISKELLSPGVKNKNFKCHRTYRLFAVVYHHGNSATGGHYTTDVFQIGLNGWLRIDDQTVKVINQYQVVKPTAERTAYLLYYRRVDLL
Sequence of UCHL1 (P09936 whole entry, looked up): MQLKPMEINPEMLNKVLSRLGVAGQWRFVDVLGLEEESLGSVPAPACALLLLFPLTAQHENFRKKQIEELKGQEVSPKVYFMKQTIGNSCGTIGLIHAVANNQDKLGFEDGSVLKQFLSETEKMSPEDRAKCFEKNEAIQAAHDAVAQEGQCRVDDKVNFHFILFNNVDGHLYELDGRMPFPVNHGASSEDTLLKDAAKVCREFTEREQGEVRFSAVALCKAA

O=C(CCl)NC1CCC2(CC1)OCCO2
inactive: OTUD6B -0.272 | OTUD7B -0.893 | PRPF8 -0.267 | PSMD7 -0.147 | UCHL3 -0.0419 | UCHL5 -0.477 | USP10 -0.165 | USP15 -0.308 | USP16 -0.00437
active: UCHL1 -1.25
